{"source": "paper PMC4336329", "about": "(PLoS ONE, 2015)", "note": "Screen size: about 310,000 compounds; about 14,000 (4.5%) showed an effect of 50% or more. The effect is printed as a negative number. This is one part of a sample in which strong results are shown more often than they occur.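 Note: peak tail current of the secondary pulse compared with the same well before compound.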", "data": [{"biological_target": "human ether-à-go-go-related gene (hERG) potassium channel (human, UniProt Q12809)", "sequence (Q12809 whole entry, looked up)": "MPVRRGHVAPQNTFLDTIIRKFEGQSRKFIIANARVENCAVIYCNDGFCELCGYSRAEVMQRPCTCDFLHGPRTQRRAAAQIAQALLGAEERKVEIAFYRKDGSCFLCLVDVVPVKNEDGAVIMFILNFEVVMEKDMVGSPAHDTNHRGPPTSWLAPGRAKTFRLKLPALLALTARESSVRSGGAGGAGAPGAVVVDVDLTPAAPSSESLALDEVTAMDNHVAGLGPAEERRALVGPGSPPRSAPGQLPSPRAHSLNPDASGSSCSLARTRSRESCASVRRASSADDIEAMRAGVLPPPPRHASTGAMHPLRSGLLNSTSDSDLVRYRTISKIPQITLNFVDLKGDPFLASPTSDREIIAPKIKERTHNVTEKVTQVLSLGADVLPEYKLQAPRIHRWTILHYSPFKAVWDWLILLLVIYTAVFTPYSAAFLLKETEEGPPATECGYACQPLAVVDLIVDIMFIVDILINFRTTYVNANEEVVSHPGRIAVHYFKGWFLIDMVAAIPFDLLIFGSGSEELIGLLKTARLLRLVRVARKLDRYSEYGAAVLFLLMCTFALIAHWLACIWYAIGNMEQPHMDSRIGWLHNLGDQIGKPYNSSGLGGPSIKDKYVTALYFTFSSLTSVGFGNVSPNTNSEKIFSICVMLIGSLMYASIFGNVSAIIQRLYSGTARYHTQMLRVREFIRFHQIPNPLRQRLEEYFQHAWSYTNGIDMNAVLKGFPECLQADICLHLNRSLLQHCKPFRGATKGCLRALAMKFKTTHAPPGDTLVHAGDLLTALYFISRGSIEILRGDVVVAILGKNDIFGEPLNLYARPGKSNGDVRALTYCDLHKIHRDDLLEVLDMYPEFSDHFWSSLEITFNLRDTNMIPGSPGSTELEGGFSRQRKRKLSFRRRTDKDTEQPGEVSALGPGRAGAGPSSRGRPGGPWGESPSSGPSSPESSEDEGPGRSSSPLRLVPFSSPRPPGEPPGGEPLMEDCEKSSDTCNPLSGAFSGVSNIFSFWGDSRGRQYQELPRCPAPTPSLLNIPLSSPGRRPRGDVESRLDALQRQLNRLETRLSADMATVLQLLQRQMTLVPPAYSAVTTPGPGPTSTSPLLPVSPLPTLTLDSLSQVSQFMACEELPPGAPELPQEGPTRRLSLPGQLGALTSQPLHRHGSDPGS", "experiment": "primary screen, population patch clamp on CHO cells stably expressing hERG; higher = less effect of the substance", "units": {"hERG current change (%, negative = inhibition) at 10uM": "%"}, "values": [{"smiles": "CCCNC(=O)c1ccc(C)c(NC(=O)C2=C(C)OCCS2)c1", "hERG current change (%, negative = inhibition) at 10uM": 3.06}, {"smiles": "O=C(O)c1cccc(NC(=O)C23CC4CC(C2)CC(n2cnc(Cl)n2)(C4)C3)c1", "hERG current change (%, negative = inhibition) at 10uM": 6.02}, {"smiles": "COC(=O)c1[nH]c2cc(C)ccc2c1NC(=O)CN1CCN(C(=O)c2ccco2)CC1", "hERG current change (%, negative = inhibition) at 10uM": -54.3}, {"smiles": "COc1cccc(CN2CCN(C(c3ccccc3)c3ccccc3)CC2)c1O.O=C(O)C(=O)O", "hERG current change (%, negative = inhibition) at 10uM": -64.5}, {"smiles": "O=C(NC1CCN(Cc2ccccc2)CC1)c1cc(Br)c(Br)[nH]1", "hERG current change (%, negative = inhibition) at 10uM": -2.75}, {"smiles": "Cc1ccc(S(=O)(=O)NC(=O)Nc2ccc(C)cn2)cc1", "hERG current change (%, negative = inhibition) at 10uM": 14.6}, {"smiles": "CC(=O)Nc1ccc(S(=O)(=O)NCCCN2CCOCC2)cc1", "hERG current change (%, negative = inhibition) at 10uM": 16}, {"smiles": "Cc1nc(SCC(=O)Nc2cccc(Cl)c2)n[nH]1", "hERG current change (%, negative = inhibition) at 10uM": 6.87}, {"smiles": "Cc1cc(=O)oc2cc(OCC(=O)N3CCN(Cc4ccc5c(c4)OCO5)CC3)ccc12", "hERG current change (%, negative = inhibition) at 10uM": -42.9}, {"smiles": "COc1ccc(C(=O)C2CCCN(C3CSCCSC3)C2)c(C)c1", "note": "(stereo not shown)", "hERG current change (%, negative = inhibition) at 10uM": -13}, {"smiles": "COc1cccc(C(=O)NCC2CCCN(C(=O)c3ccc(C=O)cc3)C2)c1OC", "note": "(stereo not shown)", "hERG current change (%, negative = inhibition) at 10uM": 0.357}, {"smiles": "CCOC(=O)c1c(NC(=O)CSc2nnc(Cc3csc(N)n3)n2C)sc(C)c1C", "hERG current change (%, negative = inhibition) at 10uM": -51.8}, {"smiles": "O=C(CCN1C(=O)c2ccccc2S1(=O)=O)Nc1cccc2ccccc12", "hERG current change (%, negative = inhibition) at 10uM": -5.33}, {"smiles": "Nc1nc(CN2CCN(C(c3ccccc3)c3ccccc3)CC2)nc(Nc2ccccc2)n1", "hERG current change (%, negative = inhibition) at 10uM": -18.4}, {"smiles": "CC(=O)c1cccc(CN2CCN(Cc3ccc(F)cc3)C(CCO)C2)c1", "note": "(stereo not shown)", "hERG current change (%, negative = inhibition) at 10uM": -32.9}, {"smiles": "CCc1ccc(OCC(=O)Nc2ccc(S(=O)(=O)Nc3cc(C)on3)cc2)c(Br)c1", "hERG current change (%, negative = inhibition) at 10uM": -19.7}, {"smiles": "COc1ccccc1N1CCN(c2cc(C)nc3nc(C)nn23)CC1", "hERG current change (%, negative = inhibition) at 10uM": -57.6}, {"smiles": "Cc1cccc(OCCCCCNCCO)c1", "hERG current change (%, negative = inhibition) at 10uM": 3.93}, {"smiles": "CN(CC(=O)Nc1ccc2c(c1)OCO2)S(=O)(=O)c1cccs1", "hERG current change (%, negative = inhibition) at 10uM": -26.9}, {"smiles": "COc1ccccc1NS(=O)(=O)c1ccc(NC(=O)c2nc3nc(C)cc(C(F)F)n3n2)cc1", "hERG current change (%, negative = inhibition) at 10uM": -13.8}, {"smiles": "CC(C)(C)NC(=S)NC(=O)C12CCC3CC(CC(C3)C1)C2", "hERG current change (%, negative = inhibition) at 10uM": 6.45}, {"smiles": "CCCS(=O)(=O)N1CCCC(C(=O)NCCN(C)Cc2ccccc2)C1", "note": "(stereo not shown)", "hERG current change (%, negative = inhibition) at 10uM": -8.41}, {"smiles": "CCN(Cc1ccccc1)C(=O)COC(=O)c1cc(S(=O)(=O)Nc2c(C)n(C)n(-c3ccccc3)c2=O)ccc1C", "hERG current change (%, negative = inhibition) at 10uM": -74.9}, {"smiles": "COc1ccc(-c2nn3c(C4CCCCC4)nnc3s2)cc1OC", "hERG current change (%, negative = inhibition) at 10uM": -15.2}, {"smiles": "Cc1noc(C)c1S(=O)(=O)N1CCC(C(=O)N2CCN(c3ccc(F)cc3)CC2)CC1", "hERG current change (%, negative = inhibition) at 10uM": -41.4}, {"smiles": "COC(=O)c1cccc(-n2nnnc2SCC(=O)Nc2nc3c(s2)CCCC3)c1", "hERG current change (%, negative = inhibition) at 10uM": -0.926}, {"smiles": "NC(=O)c1cc([N+](=O)[O-])ccc1N1CCN(Cc2ccccc2)CC1", "hERG current change (%, negative = inhibition) at 10uM": -41.8}, {"smiles": "COC(=O)C1CCN(Cc2c(C(=O)N3C[C@@H](C)O[C@@H](C)C3)nc3ccc(Cl)cn23)CC1", "hERG current change (%, negative = inhibition) at 10uM": 21.1}, {"smiles": "C=CCc1ccc(OCC(O)CN2CCN(c3ccccc3)CC2)c(OC)c1.Cl", "note": "(stereo not shown)", "hERG current change (%, negative = inhibition) at 10uM": -70.3}, {"smiles": "CC1=NN(C(=O)Cc2ccc(C)cc2)C(O)(c2cccnc2)C1", "note": "(stereo not shown)", "hERG current change (%, negative = inhibition) at 10uM": 10.1}, {"smiles": "CCOC(=O)/C(=C/c1ccc(F)cc1)NC(C)=O", "hERG current change (%, negative = inhibition) at 10uM": -7.91}, {"smiles": "COc1cc(NC(=O)c2c(-c3ccccc3Cl)noc2C)c2ncccc2c1", "hERG current change (%, negative = inhibition) at 10uM": 25.5}, {"smiles": "Cc1ccc(S(=O)(=O)N2CCC(C(=O)Nc3ccccc3N3CCCCC3)CC2)cc1C", "hERG current change (%, negative = inhibition) at 10uM": -9.46}, {"smiles": "Br.COc1ccccc1N1CCN(CCCCN2C(=O)c3ccccc3C2=O)CC1", "hERG current change (%, negative = inhibition) at 10uM": -53.5}, {"smiles": "COc1ccc(S(=O)(=O)N2CCC(c3nc4ccccc4[nH]3)CC2)cc1", "hERG current change (%, negative = inhibition) at 10uM": 10.3}, {"smiles": "CCOC(=O)C1CCCN(CC(O)COC(c2ccccc2)c2ccccc2)C1", "note": "(stereo not shown)", "hERG current change (%, negative = inhibition) at 10uM": -79.7}, {"smiles": "Br.Cc1nc(-c2ccc(C(=O)O)cc2)cs1", "hERG current change (%, negative = inhibition) at 10uM": 7.39}, {"smiles": "CCOc1cc(/C=N/NC(=O)c2cccnc2)cc(Br)c1OCC(N)=O", "hERG current change (%, negative = inhibition) at 10uM": -22.5}, {"smiles": "CCCCn1c(=O)[nH]c(=O)c2c1nc(-c1cc(Cl)c(OC)c(OC)c1)n2C", "hERG current change (%, negative = inhibition) at 10uM": 16.2}, {"smiles": "Cn1ncnc1SCc1cn2cccnc2n1", "hERG current change (%, negative = inhibition) at 10uM": 14.2}, {"smiles": "Cc1sc(NC(=O)c2ccco2)c(CN2CCN(c3ccccc3)CC2)c1C", "hERG current change (%, negative = inhibition) at 10uM": 7.18}, {"smiles": "COc1ccc2nc(N3CCN(C(=O)C4COc5ccccc5O4)CC3)sc2c1", "note": "(stereo not shown)", "hERG current change (%, negative = inhibition) at 10uM": -61.2}, {"smiles": "O=C(O)/C=C/c1ccc(O)c(O)c1", "hERG current change (%, negative = inhibition) at 10uM": 13.1}]}]}
